The supplement of paper PMC11006884
The full data set covers some 6,500 targets. This sample favours those with a hit. About 2% of all pairs of compound and target were hits.

compound: COC(=O)C#Cc1ccccc1 [methyl 3-phenylpropiolate]; assay: log2 ratio of iodoacetamide-alkyne labeling of the cysteine site, DMSO over compound (competition); higher = stronger covalent engagement of the cysteine by the compound, active = 1 or more; conditions: 500 µM; treatment time 1 h; system: HEK293T cell lysate
How it was run: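 For each cysteine, the log2 competition ratio is mean control-channel reporter intensity over mean compound-channel reporter intensity. HEK293T lysate (2 mg/mL) was exposed to vehicle or electrophile (500 µM, 1 h, ambient temperature), labelled with iodoacetamide alkyne (1 h), clicked to sCIP-TMT reagents, digested overnight with trypsin at 37 °C, streptavidin-enriched and analysed by Orbitrap Eclipse LC-MS/MS with FAIMS and FragPipe. Cysteines quantified in only one of three replicates, each with duplicate channels, were excluded.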

Chain of UniProt Q9Y2P8 (Q9Y2P8 whole entry): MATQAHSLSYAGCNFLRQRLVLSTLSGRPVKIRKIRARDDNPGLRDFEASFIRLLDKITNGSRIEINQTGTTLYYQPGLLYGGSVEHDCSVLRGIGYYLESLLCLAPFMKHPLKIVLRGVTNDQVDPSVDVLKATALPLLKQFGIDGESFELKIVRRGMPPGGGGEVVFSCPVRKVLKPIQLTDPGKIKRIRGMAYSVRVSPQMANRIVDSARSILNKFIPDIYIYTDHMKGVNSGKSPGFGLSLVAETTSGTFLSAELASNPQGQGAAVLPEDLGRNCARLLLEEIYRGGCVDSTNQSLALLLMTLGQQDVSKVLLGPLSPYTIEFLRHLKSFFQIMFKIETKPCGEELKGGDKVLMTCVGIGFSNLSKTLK
Chain of UniProt Q9NVX7 (Q9NVX7 whole entry, looked up): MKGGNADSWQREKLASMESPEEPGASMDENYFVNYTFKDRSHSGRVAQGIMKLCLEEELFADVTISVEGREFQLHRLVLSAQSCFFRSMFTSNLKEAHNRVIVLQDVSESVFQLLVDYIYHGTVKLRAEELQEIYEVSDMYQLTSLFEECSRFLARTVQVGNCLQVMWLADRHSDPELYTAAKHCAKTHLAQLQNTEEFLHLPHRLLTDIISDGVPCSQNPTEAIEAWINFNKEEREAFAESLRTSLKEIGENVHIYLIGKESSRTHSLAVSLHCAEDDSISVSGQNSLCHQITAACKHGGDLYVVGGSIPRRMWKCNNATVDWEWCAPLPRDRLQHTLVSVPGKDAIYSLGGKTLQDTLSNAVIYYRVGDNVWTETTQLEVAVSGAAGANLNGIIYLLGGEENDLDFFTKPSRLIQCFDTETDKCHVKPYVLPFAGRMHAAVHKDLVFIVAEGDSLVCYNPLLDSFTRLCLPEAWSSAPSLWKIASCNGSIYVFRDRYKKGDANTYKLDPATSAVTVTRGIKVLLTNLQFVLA
Chain of UniProt Q9P2I0 (Q9P2I0 whole entry, looked up): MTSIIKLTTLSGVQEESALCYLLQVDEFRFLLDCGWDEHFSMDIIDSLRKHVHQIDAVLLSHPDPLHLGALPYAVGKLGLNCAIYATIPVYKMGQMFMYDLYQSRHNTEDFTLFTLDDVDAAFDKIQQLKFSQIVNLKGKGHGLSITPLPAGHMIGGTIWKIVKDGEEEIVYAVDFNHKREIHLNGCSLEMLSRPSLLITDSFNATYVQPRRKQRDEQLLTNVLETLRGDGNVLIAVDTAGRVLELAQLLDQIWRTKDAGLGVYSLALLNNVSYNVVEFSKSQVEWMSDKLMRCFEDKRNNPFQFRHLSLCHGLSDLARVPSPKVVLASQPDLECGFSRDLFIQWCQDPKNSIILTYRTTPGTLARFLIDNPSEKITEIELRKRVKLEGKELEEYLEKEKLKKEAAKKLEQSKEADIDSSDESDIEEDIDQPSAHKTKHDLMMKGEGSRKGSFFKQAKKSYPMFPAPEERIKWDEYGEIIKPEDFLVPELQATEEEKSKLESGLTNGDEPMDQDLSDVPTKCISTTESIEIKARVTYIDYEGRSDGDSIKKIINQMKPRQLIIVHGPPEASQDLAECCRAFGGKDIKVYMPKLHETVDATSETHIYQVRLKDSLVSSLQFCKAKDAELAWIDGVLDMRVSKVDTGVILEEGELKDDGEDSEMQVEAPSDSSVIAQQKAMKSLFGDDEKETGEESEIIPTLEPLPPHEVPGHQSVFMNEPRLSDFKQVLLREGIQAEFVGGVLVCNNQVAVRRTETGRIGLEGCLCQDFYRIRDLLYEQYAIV
Chain of UniProt Q9NRR5 (Q9NRR5 whole entry): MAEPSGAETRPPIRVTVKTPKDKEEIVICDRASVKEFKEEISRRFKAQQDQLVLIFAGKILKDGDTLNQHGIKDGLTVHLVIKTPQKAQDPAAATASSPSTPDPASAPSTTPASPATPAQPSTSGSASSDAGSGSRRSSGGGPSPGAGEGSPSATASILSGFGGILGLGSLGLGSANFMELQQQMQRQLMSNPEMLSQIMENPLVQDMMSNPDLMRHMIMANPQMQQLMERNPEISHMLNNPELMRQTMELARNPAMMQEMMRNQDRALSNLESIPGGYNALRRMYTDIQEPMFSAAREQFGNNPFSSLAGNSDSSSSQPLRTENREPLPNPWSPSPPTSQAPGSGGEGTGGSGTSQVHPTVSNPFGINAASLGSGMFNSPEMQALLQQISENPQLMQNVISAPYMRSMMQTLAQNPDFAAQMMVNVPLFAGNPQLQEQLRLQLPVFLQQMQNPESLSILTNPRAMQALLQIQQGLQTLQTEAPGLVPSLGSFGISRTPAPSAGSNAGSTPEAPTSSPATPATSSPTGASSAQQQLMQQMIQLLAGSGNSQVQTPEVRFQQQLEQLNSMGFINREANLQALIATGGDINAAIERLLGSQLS
Chain of UniProt Q9NRX1 (Q9NRX1 whole entry): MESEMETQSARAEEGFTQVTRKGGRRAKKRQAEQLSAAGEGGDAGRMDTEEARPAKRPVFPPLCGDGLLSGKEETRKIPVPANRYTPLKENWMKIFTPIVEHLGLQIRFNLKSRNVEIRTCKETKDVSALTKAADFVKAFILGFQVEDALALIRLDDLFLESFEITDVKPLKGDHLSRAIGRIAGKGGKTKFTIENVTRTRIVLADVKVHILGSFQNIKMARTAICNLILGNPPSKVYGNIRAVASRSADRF
Chain of UniProt Q9NR33 (Q9NR33 whole entry): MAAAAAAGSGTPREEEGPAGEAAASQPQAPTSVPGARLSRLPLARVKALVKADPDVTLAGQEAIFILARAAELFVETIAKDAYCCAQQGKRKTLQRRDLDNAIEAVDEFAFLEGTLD
Chain of UniProt Q9UER7 (Q9UER7 whole entry, looked up): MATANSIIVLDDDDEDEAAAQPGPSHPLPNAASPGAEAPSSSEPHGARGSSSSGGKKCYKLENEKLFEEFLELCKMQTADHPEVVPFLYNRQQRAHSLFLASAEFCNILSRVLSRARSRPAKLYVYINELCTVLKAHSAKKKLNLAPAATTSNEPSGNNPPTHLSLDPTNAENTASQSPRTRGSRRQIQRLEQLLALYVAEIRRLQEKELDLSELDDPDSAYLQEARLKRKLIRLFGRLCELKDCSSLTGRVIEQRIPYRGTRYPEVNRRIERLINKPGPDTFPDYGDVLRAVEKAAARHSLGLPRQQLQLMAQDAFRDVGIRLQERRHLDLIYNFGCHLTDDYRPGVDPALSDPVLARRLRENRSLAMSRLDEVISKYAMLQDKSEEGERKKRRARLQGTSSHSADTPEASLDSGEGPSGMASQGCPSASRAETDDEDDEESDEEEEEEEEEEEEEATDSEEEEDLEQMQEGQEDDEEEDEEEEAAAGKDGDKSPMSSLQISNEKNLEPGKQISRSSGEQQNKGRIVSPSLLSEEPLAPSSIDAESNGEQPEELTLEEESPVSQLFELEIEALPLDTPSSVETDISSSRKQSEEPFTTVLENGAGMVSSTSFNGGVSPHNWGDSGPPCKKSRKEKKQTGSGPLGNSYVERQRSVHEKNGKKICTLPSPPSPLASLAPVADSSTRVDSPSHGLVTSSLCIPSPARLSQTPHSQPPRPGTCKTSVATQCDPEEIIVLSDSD
Chain of UniProt Q9P2E9 (Q9P2E9 whole entry, looked up): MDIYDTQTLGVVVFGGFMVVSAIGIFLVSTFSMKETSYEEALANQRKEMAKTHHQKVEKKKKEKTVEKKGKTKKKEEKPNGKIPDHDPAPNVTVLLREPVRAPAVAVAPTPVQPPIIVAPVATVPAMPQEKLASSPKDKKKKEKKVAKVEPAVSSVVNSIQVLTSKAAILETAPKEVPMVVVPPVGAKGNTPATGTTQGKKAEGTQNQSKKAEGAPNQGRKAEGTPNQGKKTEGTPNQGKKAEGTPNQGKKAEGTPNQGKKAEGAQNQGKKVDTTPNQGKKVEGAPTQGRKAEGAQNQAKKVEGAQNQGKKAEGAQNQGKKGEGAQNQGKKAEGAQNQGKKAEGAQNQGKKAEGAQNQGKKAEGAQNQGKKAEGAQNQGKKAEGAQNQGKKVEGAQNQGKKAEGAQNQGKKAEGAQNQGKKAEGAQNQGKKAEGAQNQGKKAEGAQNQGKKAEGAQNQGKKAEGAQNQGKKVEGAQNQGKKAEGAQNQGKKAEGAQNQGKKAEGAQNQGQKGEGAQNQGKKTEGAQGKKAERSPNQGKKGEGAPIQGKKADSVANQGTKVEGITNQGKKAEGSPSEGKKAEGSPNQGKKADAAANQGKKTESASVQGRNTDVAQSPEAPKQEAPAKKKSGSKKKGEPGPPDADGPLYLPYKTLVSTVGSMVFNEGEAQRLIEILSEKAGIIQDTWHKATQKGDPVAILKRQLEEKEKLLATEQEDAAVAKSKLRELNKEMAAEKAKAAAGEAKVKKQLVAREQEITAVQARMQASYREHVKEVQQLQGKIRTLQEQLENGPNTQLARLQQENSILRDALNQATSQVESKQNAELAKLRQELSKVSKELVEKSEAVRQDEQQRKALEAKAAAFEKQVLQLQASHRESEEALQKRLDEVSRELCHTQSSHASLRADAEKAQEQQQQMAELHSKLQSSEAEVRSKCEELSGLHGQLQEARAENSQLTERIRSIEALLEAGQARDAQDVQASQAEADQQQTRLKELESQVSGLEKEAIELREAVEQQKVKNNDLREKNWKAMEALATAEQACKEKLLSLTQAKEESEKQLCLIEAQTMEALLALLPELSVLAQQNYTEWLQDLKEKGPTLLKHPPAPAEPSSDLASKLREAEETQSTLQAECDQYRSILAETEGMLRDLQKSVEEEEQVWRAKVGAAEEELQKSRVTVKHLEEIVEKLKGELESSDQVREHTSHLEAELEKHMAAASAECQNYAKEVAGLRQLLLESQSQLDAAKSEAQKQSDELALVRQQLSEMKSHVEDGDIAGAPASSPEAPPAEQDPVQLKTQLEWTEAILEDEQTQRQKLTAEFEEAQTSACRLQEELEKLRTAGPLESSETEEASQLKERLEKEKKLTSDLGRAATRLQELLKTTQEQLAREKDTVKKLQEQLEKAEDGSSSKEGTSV
Chain of UniProt Q9Y3C1 (Q9Y3C1 whole entry): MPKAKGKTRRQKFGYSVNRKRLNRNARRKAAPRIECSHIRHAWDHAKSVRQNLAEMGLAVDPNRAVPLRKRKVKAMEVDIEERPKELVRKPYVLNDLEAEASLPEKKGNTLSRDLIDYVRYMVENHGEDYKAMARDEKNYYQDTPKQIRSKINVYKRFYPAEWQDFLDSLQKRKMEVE

Target | log2 ratio of iodoacetamide-alkyne labeling
UniProt Q9Y3B4_C83 | 0.2 (inactive)
UBQLN4 C29 (UniProt Q9NRR5) | 1.12 (active)
UniProt Q9NW64_C24 | 0.351 (inactive)
AASS C87 (UniProt Q9UDR5) | 0.102 (inactive)
KBTBD4 C455 (UniProt Q9NVX7) | 0.248 (inactive)
NCDN C3 (UniProt Q9UBB6) | 1.66 (active)
MLXIP C738 (UniProt Q9HAP2) | -0.0833 (inactive)
UTP6 C309 (UniProt Q9NYH9) | 0.0486 (inactive)
FANCI C56 (UniProt Q9NVI1) | 0.281 (inactive)
CCDC88C C1520 (UniProt Q9P219) | 1.15 (active)
TLN1 C2243 (UniProt Q9Y490) | 0.0807 (inactive)
ASF1B C178 (UniProt Q9NVP2) | 1.22 (active)
UniProt Q9BYV8_C171 | 0.361 (inactive)
LSM7 C76 (UniProt Q9UK45) | 0.0557 (inactive)
UniProt Q9UK61_C429 | 0.233 (inactive)
UniProt Q9Y3U8_C48 | 0.297 (inactive)
DAXX C720 (UniProt Q9UER7) | 1.35 (active)
UniProt Q9UPN4_C218 | 0.212 (inactive)
NDRG3 C290 (UniProt Q9UGV2) | -0.105 (inactive)
UniProt Q9UBD5_C159 | 1.13 (active)

Target | log2 ratio of iodoacetamide-alkyne labeling
FAM120C C14 (UniProt Q9NX05) | 0.327 (inactive)
POLE4 C84 (UniProt Q9NR33) | -0.0179 (inactive)
RCL1 C13 (UniProt Q9Y2P8) | -0.0901 (inactive)
GPHN C26 (UniProt Q9NQX3) | -0.0135 (inactive)
NOP16 C36 (UniProt Q9Y3C1) | 1.12 (active)
C11orf68 C222 (UniProt Q9H3H3) | 0.528 (inactive)
NCDN C4 (UniProt Q9UBB6) | 1.66 (active)
CPSF2 C765 (UniProt Q9P2I0) | 1.01 (active)
RRBP1 C892 (UniProt Q9P2E9) | 0.291 (inactive)
PNO1 C64 (UniProt Q9NRX1) | 0.367 (inactive)
ALG5 C194 (UniProt Q9Y673) | 0.233 (inactive)
KIDINS220 C867 (UniProt Q9ULH0) | 0.436 (inactive)
UTP6 C175 (UniProt Q9NYH9) | 1.62 (active)
TBCD C1175 (UniProt Q9BTW9) | 0.204 (inactive)
GPHN C419 (UniProt Q9NQX3) | 0.38 (inactive)
MAGED2 C516 (UniProt Q9UNF1) | 0.293 (inactive)
ITSN2 C1194 (UniProt Q9NZM3) | -0.296 (inactive)
RDH14 C97 (UniProt Q9HBH5) | 0.228 (inactive)
UniProt Q9P260_C624 | 0.299 (inactive)
